Test results as given in the supplement of paper PMC12669032.

Columns and labels:
Assay in all cases: growth AUC relative to DMSO control (median of replicates) (fraction); higher = more growth (less inhibition), active = hit call of the paper
Conditions in all cases: 20 µM; 24 h;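 active = AUC reduced over 20% with Padj below 0.05 in at least 2 of 3 replicates; inactive = otherwise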
Akkermansia muciniphila = tested on: Akkermansia muciniphila
Procedure, shortened: (§1)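 OD600 was recorded every hour for 24 h in anaerobic monocultures of gut bacteria kept at 37 °C in mGAM, seeded at OD600 0.05 and given 20 µM compound in 1% DMSO. The area under each growth curve was scaled to the plate median of solvent-only wells, or to row and column medians for the industrial chemical plate. Before this step, the minimum OD was set to 0. Reported values are medians of three biological replicates run on separate days.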

Bacteroides caccae = tested on: Bacteroides caccae
Procedure, shortened: as §1

Bacteroides clarus = tested on: Bacteroides clarus
Procedure, shortened: as §1

Bacteroides dorei = tested on: Bacteroides dorei
Procedure, shortened: as §1

Bacteroides stercoris = tested on: Bacteroides stercoris
Procedure, shortened: as §1

[1] = tested on: Bacteroides thetaiotaomicron
Procedure, shortened: as §1

Bacteroides uniformis = tested on: Bacteroides uniformis
Procedure, shortened: as §1

[2] = tested on: Bifidobacterium longum subsp. longum
Procedure, shortened: as §1

Clostridium difficile = tested on: Clostridium difficile
Procedure, shortened: as §1

Collinsella aerofaciens = tested on: Collinsella aerofaciens
Procedure, shortened: as §1

Measured: growth AUC

COc1cc(OC)nc(NC(=O)NS(=O)(=O)Nc2ccccc2C(=O)C2CC2)n1
inactive: Akkermansia muciniphila 0.985 | Bacteroides caccae 0.988 | Bacteroides clarus 0.943 | Bacteroides dorei 0.963 | Bacteroides stercoris 0.983 | [1] 0.961 | Bacteroides uniformis 0.915 | [2] 0.961 | Clostridium difficile 1.01 | Collinsella aerofaciens 0.997

CC(C)N(C(=O)C(=O)O)c1ccccc1
inactive: Akkermansia muciniphila 1.01 | Bacteroides caccae 1.01 | Bacteroides clarus 1.05 | Bacteroides dorei 1.03 | Bacteroides stercoris 1.13 | [1] 1.01 | Bacteroides uniformis 1.01 | [2] 1.08 | Clostridium difficile 1.02 | Collinsella aerofaciens 0.981

CCCNCCOc1c(Cl)cc(Cl)cc1Cl
inactive: Akkermansia muciniphila 0.946 | Bacteroides caccae 0.972 | Bacteroides clarus 0.979 | Bacteroides dorei 0.985 | Bacteroides stercoris 0.898 | [1] 0.979 | Bacteroides uniformis 1 | [2] 0.918 | Clostridium difficile 0.973 | Collinsella aerofaciens 0.98

COC(=O)c1ccccc1S(=O)(=O)NC(=O)n1nc(OCC(C)O)n(C)c1=O (stereo not given)
inactive: Akkermansia muciniphila 0.933 | Bacteroides caccae 1 | Bacteroides clarus 0.962 | Bacteroides dorei 0.992 | Bacteroides stercoris 0.982 | [1] 0.994 | Bacteroides uniformis 1.03 | [2] 0.956 | Clostridium difficile 0.951 | Collinsella aerofaciens 1.02

COC(=O)c1ccc(C)cc1C1=NC(C)(C(C)C)C(=O)N1 (racemic)
inactive: Akkermansia muciniphila 1.03 | Bacteroides caccae 1.01 | Bacteroides clarus 0.971 | Bacteroides dorei 0.975 | Bacteroides stercoris 0.863 | [1] 0.976 | Bacteroides uniformis 1 | [2] 1 | Clostridium difficile 0.972 | Collinsella aerofaciens 0.957

CCOC(=O)NCCOc1ccc(Oc2ccccc2)cc1
inactive: Akkermansia muciniphila 0.87 | Bacteroides caccae 0.934 | Bacteroides clarus 0.928 | Bacteroides dorei 0.854 | Bacteroides stercoris 0.968 | [1] 0.891 | Bacteroides uniformis 0.958 | [2] 0.914 | Clostridium difficile 0.98 | Collinsella aerofaciens 0.984

Cc1[nH]n(C)c(=O)c1C(=O)c1ccc(C(F)(F)F)cc1S(C)(=O)=O
inactive: Akkermansia muciniphila 0.91 | Bacteroides caccae 1.06 | Bacteroides clarus 0.997 | Bacteroides dorei 1.02 | Bacteroides stercoris 1.01 | [1] 0.978 | Bacteroides uniformis 1.01 | [2] 0.977 | Clostridium difficile 0.989 | Collinsella aerofaciens 1

COCCN(C(=O)CO)c1c(C)cccc1C(=O)O
inactive: Akkermansia muciniphila 1.23 | Bacteroides caccae 0.963 | Bacteroides clarus 1 | Bacteroides dorei 0.964 | Bacteroides stercoris 1.03 | [1] 1.01 | Bacteroides uniformis 0.961 | [2] 1.06 | Clostridium difficile 0.94 | Collinsella aerofaciens 0.936

CCCCCCCC/C=C\CCCCCCCCCCCC(=O)O
inactive: Akkermansia muciniphila 1.05 | Bacteroides caccae 1.01 | Bacteroides clarus 1.02 | Bacteroides dorei 0.995 | Bacteroides stercoris 1.01 | [1] 1.02 | Bacteroides uniformis 1.01 | [2] 0.902 | Clostridium difficile 1 | Collinsella aerofaciens 0.983

O=c1oc(-c2ccccc2)nc2ccccc12
inactive: Akkermansia muciniphila 0.96 | Bacteroides caccae 1.01 | Bacteroides clarus 0.984 | Bacteroides dorei 0.979 | Bacteroides stercoris 0.955 | [1] 0.966 | Bacteroides uniformis 0.971 | [2] 0.947 | Clostridium difficile 0.994 | Collinsella aerofaciens 0.976

CN1CCC[C@H]1c1cccnc1
inactive: Akkermansia muciniphila 0.753 | Bacteroides caccae 0.995 | Bacteroides clarus 0.997 | Bacteroides dorei 1.04 | Bacteroides stercoris 1 | [1] 0.984 | Bacteroides uniformis 0.981 | [2] 1.01 | Clostridium difficile 0.951 | Collinsella aerofaciens 1.04

[S]
inactive: Akkermansia muciniphila 1.05 | Bacteroides caccae 0.954 | Bacteroides clarus 1 | Bacteroides dorei 1.07 | Bacteroides stercoris 1.07 | [1] 1.02 | Bacteroides uniformis 1.06 | [2] 1.01 | Clostridium difficile 1.01 | Collinsella aerofaciens 0.946

COC(=O)[C@@H](C)Oc1ccc(Oc2ncc(C(F)(F)F)cc2Cl)cc1
inactive: Akkermansia muciniphila 1.04 | Bacteroides caccae 0.831 | Bacteroides clarus 1.01 | Bacteroides dorei 0.984 | Bacteroides stercoris 1.16 | [1] 0.963 | Bacteroides uniformis 0.907 | [2] 0.976 | Clostridium difficile 1.05 | Collinsella aerofaciens 0.981

CCNc1nc(NC(C)(C)C)nc(OC)n1
inactive: Akkermansia muciniphila 0.972 | Bacteroides caccae 0.985 | Bacteroides clarus 0.998 | Bacteroides dorei 0.992 | Bacteroides stercoris 1.11 | [1] 0.987 | Bacteroides uniformis 0.985 | [2] 1.02 | Clostridium difficile 0.998 | Collinsella aerofaciens 1.07

O=C(Oc1ccccc1)n1c(C(F)(F)F)nc2cc(Cl)c(Cl)cc21
active: Akkermansia muciniphila 0.177 | Bacteroides caccae 0.215 | Bacteroides clarus 0.121 | Bacteroides dorei 0.236 | Bacteroides stercoris 0.0063 | [1] 0.0816 | Bacteroides uniformis 0.0127 | Clostridium difficile 0.561
inactive: [2] 0.891 | Collinsella aerofaciens 0.958

CCc1nc2ncnn2c(N)c1CCCC(=O)O.Cl
inactive: Akkermansia muciniphila 1.12 | Bacteroides caccae 0.907 | Bacteroides clarus 1.03 | Bacteroides dorei 1 | Bacteroides stercoris 1.14 | [1] 0.985 | Bacteroides uniformis 1.02 | [2] 1.01 | Clostridium difficile 1.04 | Collinsella aerofaciens 1

C[S+](C)CCC(=O)O.[Cl-]
inactive: Akkermansia muciniphila 0.964 | Bacteroides caccae 1.03 | Bacteroides clarus 0.974 | Bacteroides dorei 1.04 | Bacteroides stercoris 0.974 | [1] 1 | Bacteroides uniformis 1.01 | [2] 1.01 | Clostridium difficile 1.01 | Collinsella aerofaciens 0.986

CC(C)NS(=O)(=O)NC(=O)c1cc(NC(N)=O)c(F)cc1Cl
inactive: Akkermansia muciniphila 1.06 | Bacteroides caccae 1 | Bacteroides clarus 0.988 | Bacteroides dorei 0.959 | Bacteroides stercoris 0.991 | [1] 0.808 | Bacteroides uniformis 1.02 | [2] 1.02 | Clostridium difficile 1.06 | Collinsella aerofaciens 0.981

Br[C@@H]1CC[C@@H](Br)[C@@H](Br)CC[C@@H](Br)[C@@H](Br)CC[C@H]1Br
inactive: Akkermansia muciniphila 1.01 | Bacteroides caccae 0.983 | Bacteroides dorei 0.924 | [1] 0.967 | Bacteroides uniformis 0.928 | Clostridium difficile 1.01
active: Bacteroides clarus 0.795 | Bacteroides stercoris 0.573 | [2] 0.779 | Collinsella aerofaciens 0.796

CCOCCc1ccc(OCCNc2ncnc(CC)c2Cl)c(C)c1C
inactive: Akkermansia muciniphila 0.937 | Bacteroides caccae 0.929 | Bacteroides clarus 0.883 | Bacteroides dorei 0.942 | Bacteroides stercoris 0.975 | [1] 0.915 | Bacteroides uniformis 0.887 | [2] 0.923 | Clostridium difficile 0.998 | Collinsella aerofaciens 0.94

FC(F)(F)c1cccc(C(c2ccccc2)(c2ccccc2)n2cncn2)c1
active: Bacteroides caccae 0.02
inactive: Akkermansia muciniphila 0.852 | Bacteroides clarus 0.93 | Bacteroides dorei 0.92 | Bacteroides stercoris 0.892 | [1] 0.869 | Bacteroides uniformis 0.877 | [2] 0.948 | Clostridium difficile 1.04 | Collinsella aerofaciens 0.924

CN(C)c1ccc(N=NS(=O)(=O)[O-])cc1.[Na+]
inactive: Akkermansia muciniphila 1.03 | Bacteroides caccae 1.02 | Bacteroides clarus 1.01 | Bacteroides dorei 0.957 | Bacteroides stercoris 1.06 | [1] 0.955 | Bacteroides uniformis 0.98 | [2] 0.978 | Clostridium difficile 1.03 | Collinsella aerofaciens 1.02

CCCOC(=O)NCCCN(C)C
inactive: Akkermansia muciniphila 0.994 | Bacteroides caccae 1.01 | Bacteroides clarus 1.03 | Bacteroides dorei 1 | Bacteroides stercoris 0.98 | [1] 1.02 | Bacteroides uniformis 1 | [2] 1.02 | Clostridium difficile 0.987 | Collinsella aerofaciens 0.975

CC(C)(NC(=O)C(Br)C(C)(C)C)c1ccccc1 (stereo not given)
inactive: Akkermansia muciniphila 0.896 | Bacteroides caccae 1.01 | Bacteroides clarus 0.924 | Bacteroides dorei 0.995 | Bacteroides stercoris 0.766 | [1] 0.971 | Bacteroides uniformis 1.06 | [2] 0.84 | Clostridium difficile 1.01 | Collinsella aerofaciens 1.01

CCOC(=O)C(C)N(C(=O)c1ccccc1)c1ccc(Cl)c(Cl)c1 (stereo not given)
inactive: Akkermansia muciniphila 1.07 | Bacteroides caccae 0.975 | Bacteroides clarus 0.948 | Bacteroides dorei 0.963 | Bacteroides stercoris 1.13 | [1] 0.922 | Bacteroides uniformis 0.89 | [2] 0.945 | Clostridium difficile 1.01 | Collinsella aerofaciens 1.02

CC(C)N(C)S(=O)(=O)NC(=O)c1cc(-n2c(=O)cc(C(F)(F)F)[nH]c2=O)c(F)cc1Cl
inactive: Akkermansia muciniphila 0.971 | Bacteroides caccae 0.993 | Bacteroides clarus 0.983 | Bacteroides dorei 0.967 | Bacteroides stercoris 1.1 | [1] 1 | Bacteroides uniformis 1.03 | [2] 0.962 | Clostridium difficile 0.982 | Collinsella aerofaciens 0.953

CC(C)(C)[C@@H](O)[C@@H](Cc1ccc(Cl)cc1)n1cncn1 (mixture of isomers)
inactive: Akkermansia muciniphila 1.1 | Bacteroides caccae 0.942 | Bacteroides clarus 0.98 | Bacteroides dorei 0.909 | Bacteroides stercoris 0.933 | [1] 0.993 | Bacteroides uniformis 0.966 | [2] 1.09 | Clostridium difficile 0.938 | Collinsella aerofaciens 0.967

Cc1cc(C)cc(OCC(C)Nc2nc(N)nc(C(C)(C)F)n2)c1 (stereo not given)
inactive: Akkermansia muciniphila 1.07 | Bacteroides caccae 0.889 | Bacteroides clarus 0.889 | Bacteroides dorei 0.978 | Bacteroides stercoris 0.746 | [1] 0.912 | Bacteroides uniformis 0.962 | [2] 1.03 | Clostridium difficile 0.983 | Collinsella aerofaciens 0.929

CCNc1nc(NC(C)(C)C)[nH]c(=O)n1
inactive: Akkermansia muciniphila 1 | Bacteroides caccae 0.937 | Bacteroides clarus 0.98 | Bacteroides dorei 1.01 | Bacteroides stercoris 1.17 | [1] 0.969 | Bacteroides uniformis 0.983 | [2] 1.03 | Clostridium difficile 0.951 | Collinsella aerofaciens 0.95
